This is a sample that favours compounds with a hit; in the whole collection about 18% have one here.
KAT2A inh: qHTS Assay for Inhibitors of GCN5L2. Histone acetyltransferase KAT2A (Homo sapiens), Q92830. GCN5L2 HAT assay, ThioGlo1 CoA-SH fluorescence. Potency, µM (titrated, usually from 58.9 µM), most hits filed as inhibitors. hit rate 0.21% among 390,000. AID 504327, 2011
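Titration-based screen in which CoA formation is detected via maleimide probe ThioGlo1 (50uM) turning fluorescent on thiol reaction; substrates H3(1-25) 75uM and acetyl-CoA 70uM, GCN5L2 20nM, 20 min incubation at room temperature.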
TDP1 block: qHTS Assay for Inhibitors of Tyrosyl-DNA Phosphodiesterase (TDP1). recombinant TDP1, AlphaScreen DNA substrate cleavage. Potency, µM (titrated, usually from 130 µM), hits mostly inhibitors. hit rate 0.28% among 350,000. AID 485290, 2010; note: nearly all actives have a fitted effect of over 40% in size
Target sequence (Q9NUW8 whole entry, looked up): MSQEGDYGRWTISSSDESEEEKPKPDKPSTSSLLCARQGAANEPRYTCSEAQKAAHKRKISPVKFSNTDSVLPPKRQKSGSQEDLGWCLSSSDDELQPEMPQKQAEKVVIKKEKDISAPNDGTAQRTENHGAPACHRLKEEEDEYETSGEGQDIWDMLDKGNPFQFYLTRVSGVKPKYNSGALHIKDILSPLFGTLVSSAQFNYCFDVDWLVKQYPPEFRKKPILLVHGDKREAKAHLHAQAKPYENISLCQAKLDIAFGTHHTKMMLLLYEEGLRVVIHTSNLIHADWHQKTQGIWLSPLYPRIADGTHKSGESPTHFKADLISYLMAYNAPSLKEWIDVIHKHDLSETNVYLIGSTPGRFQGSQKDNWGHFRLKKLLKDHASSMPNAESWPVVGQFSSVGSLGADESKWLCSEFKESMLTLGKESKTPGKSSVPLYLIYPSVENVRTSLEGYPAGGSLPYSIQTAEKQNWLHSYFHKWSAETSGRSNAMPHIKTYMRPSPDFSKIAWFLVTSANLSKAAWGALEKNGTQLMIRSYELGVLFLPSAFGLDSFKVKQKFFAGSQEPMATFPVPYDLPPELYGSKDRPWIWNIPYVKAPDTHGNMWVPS
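Here, a 5' biotin and 3' phosphotyrosine-FITC DNA oligonucleotide reports Tdp1 activity: intact substrate bridges AlphaScreen beads, while cleavage leaves a 3' phosphate and drops signal. All incubations at room temperature.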
DT40 TDP1 no CPT: qHTS for Inhibitors of human tyrosyl-DNA phosphodiesterase 1 (TDP1): qHTS in cells in absence of CPT; hit rate 15% among 420,000; DT40 Tdp1-/- hTDP1 cells, no CPT, ATP luminescence, 48 h; Potency, µM (top dose mostly 46.2 µM), actives largely listed as inhibitors; note: nearly all actives have a fitted effect of over 55% in size
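Luminescent ATP content (CellTiter-Glo) served as the growth readout. Knockout chicken DT40 cells expressing human TDP1 were exposed to compounds without camptothecin for a minimum 48 hr at 37 °C.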
TDP1 cell CPT: qHTS for Inhibitors of human tyrosyl-DNA phosphodiesterase 1 (TDP1): qHTS in cells in presence of CPT | chicken DT40 Tdp1-/-;hTDP1 cells + 20 nM CPT, ATP luminescence, 48 h | Potency, µM (highest dose often 46.2 µM), hits mostly inhibitors | hit rate 12% among 420,000 | AID 686979, 2013; note: nearly all actives have a fitted effect of over 55% in size
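Chicken DT40 Tdp1-/- cells stably complemented with human TDP1 were seeded at 400 cells/well in medium containing 20 nM camptothecin, exposed to pin-transferred compounds, and grown at 37 °C for at least 48 hr. Viability was read as ATP luminescence.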
VDR inhibitor: Inhibitors of the vitamin D receptor (VDR): qHTS. Vitamin D3 receptor (Homo sapiens), P11473. VDR-SRC2-3 peptide fluorescence polarization, 2 h. Potency, µM, most hits filed as inhibitors. hit rate 0.93% among 400,000
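The screen uses fluorescence polarization to detect compounds that interfere with recruitment of the SRC2-3 coactivator peptide to VDR; plates are read after 2 h at room temperature.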
PLK1 PBD block: qHTS for Inhibitors of PLK1-PDB (polo-like kinase 1 - polo-box domain): Primary Screen; Serine/threonine-protein kinase PLK1 (Homo sapiens), P53350; Plk1 PBD binding of FITC phosphopeptide, fluorescence polarization; Potency, µM, usual class: inhibitors; hit rate 2.8% among 360,000; note: series mostly up to about 57 µM; nearly all actives have a fitted effect of over 65% in size
Hits are given with their value; n = inactive; u = inconclusive; x = no result given; [ ] = dose if it differs, or a comment. Calls come from the whole dose curve; as a rule, active = well fitted curve in the direction sought with a large enough effect; inconclusive = small, poorly fitted or top-dose-only effect, or another doubt; inactive = no such curve, though single readings can be large; an effect the other way counts as inactive or inconclusive.

SMILES	KAT2A inh	TDP1 block	DT40 TDP1 no CPT	TDP1 cell CPT	VDR inhibitor	PLK1 PBD block
OCC(O)[C@@H](O[C@H]1O[C@H](CO)[C@@H](O)[C@H](O)[C@H]1O)[C@H](O)[C@@H](O)CO (some centres undefined)	n	x	n	n	n	n
CCOC(=O)c1ccc(-n2c(CCC(=O)O)ccc2-c2ccc(Br)cc2)cc1	n	x	u	u	u	x
CCOc1cccc(C2c3[nH]c4ccccc4c3CCN2C(=O)CSCc2ccc(F)cc2)c1 (centres undefined)	n	n	26µM	18µM	n	x
O=C(Nc1ccccc1)Nc1ccc(O)c2ccccc12	x	x	12µM	1.6µM	50µM	u
Cc1ccc2nc(SC(Cc3cc(Cl)ccc3Cl)C(=O)O)[nH]c2c1 (centres undefined)	n	n	u	u	n	x
Cc1ccccc1NC(=O)COC(=O)c1ccccc1OCC(=O)Nc1ccc(Br)cc1	x	x	n	n	x	x
CCSc1ncc(Cl)c(C(=O)Nc2ccc(S(=O)(=O)N(C)c3ccccc3)cc2)n1	n	n	11.6µM	11.6µM	n	x
COc1ccc(C(=O)NC(C)CCn2cccn2)cc1OC1CCN(C(C)C)CC1 (centres undefined)	n	n	n	n	n	n
CCC(=O)Nc1ccc(/C(C)=N/NC(=O)c2c(-c3ccccc3Cl)noc2C)cc1	n	n	u	u	n	n
CCCCCC(=O)N1C[C@@H](n2cc(-c3ccc(F)cc3)nn2)[C@H](O)C[C@@H]1c1ccc(C)cc1	x	x	8.2µM	13µM	x	n
COc1ccc(C(C)NS(=O)(=O)Cc2ccccc2)cc1 (centres undefined)	n	n	n	n	n	n
Oc1ccc(O)c(-c2cnns2)c1	n	n	u	15µM	n	u
Cc1cc(C)nc(NC(=O)c2ccc(Cl)cc2Cl)n1	n	n	n	n	n	n
O=C(CSc1ncc2c(n1)-c1cc(Cl)ccc1N(Cc1ccccc1)S2(=O)=O)Nc1ccc(F)cc1F	n	n	u	18µM	n	x
Oc1ccc(CNc2ccccc2F)c2cccnc12	n	n	2.06µM	2.06µM	u	3.36µM
CCOC(=O)N1CCN(C(=O)CSc2nc(=O)n3ccc(C)cc3n2)CC1	n	x	n	u	n	n
C=CC[C@H](CC(=O)N[C@H](CO)Cc1ccccc1)C(=O)N[C@H](COC(=O)[C@@H](CC=C)CC(=O)OC(C)(C)C)Cc1c[nH]c2ccccc12	n	n	u	u	n	n
CC(C)n1nc(C(=O)NNC(=O)c2ccncc2)c2ccccc2c1=O	n	n	n	n	n	n
COc1cc(CNc2nc3ccccc3s2)cc(OC)c1OC	n	x	23µM	n	n	n
CCn1cc(C(=O)NC2CC(C)(C)Cc3c2cnn3-c2cccc(F)c2)cn1 (centres undefined)	n	n	21µM	16µM	n	n
COc1ccccc1N(Cc1ccccc1)S(=O)(=O)c1cccc(C(=O)Nc2ccc(C(C)=O)cc2)c1	n	n	u	n	n	n
Cc1cc(N/N=C/c2ccc(Cl)cc2)nc(NCc2ccccc2)n1	n	n	8.2µM	21µM	n	n
O=C(CSc1c2c(nc3cc(Cl)ccc13)CCCC2)NCc1ccccc1Cl	n	n	14.6µM	18.4µM	n	x
COc1cc(-c2c(OC)cccc2OC)cc2c1OCCN(C(=O)CCC(=O)c1ccc(F)cc1)C2	x	x	n	n[9.04 µM]	x	x
CC(=O)c1ccc(NC(=O)CSc2nnc(Cn3cnc4ccccc43)o2)cc1	n	n	n	n	n	n
CCOc1ccc(NC(=O)C2CCCN(S(=O)(=O)c3cccc4nonc34)C2)cc1 (centres undefined)	n	n	n	n	n	x
COC(=O)CN1C(=O)C2(C(C#N)=C(N)Oc3n[nH]c(-c4cccs4)c32)c2ccccc21 (centres undefined)	x	n	n	n	n	n

From PubChem BioAssay
